GPR151 activ = activates the human receptor GPR151; PathHunter beta-arrestin GPR151 cells, luminescence; 1% of 650,000 active; activation, % at 11.2 µM; in the data active = activation above about 4.9%;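 also: 0% = median of compound wells and 100% = cells with positive control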
Target sequence (Q8TDV0 whole entry, looked up): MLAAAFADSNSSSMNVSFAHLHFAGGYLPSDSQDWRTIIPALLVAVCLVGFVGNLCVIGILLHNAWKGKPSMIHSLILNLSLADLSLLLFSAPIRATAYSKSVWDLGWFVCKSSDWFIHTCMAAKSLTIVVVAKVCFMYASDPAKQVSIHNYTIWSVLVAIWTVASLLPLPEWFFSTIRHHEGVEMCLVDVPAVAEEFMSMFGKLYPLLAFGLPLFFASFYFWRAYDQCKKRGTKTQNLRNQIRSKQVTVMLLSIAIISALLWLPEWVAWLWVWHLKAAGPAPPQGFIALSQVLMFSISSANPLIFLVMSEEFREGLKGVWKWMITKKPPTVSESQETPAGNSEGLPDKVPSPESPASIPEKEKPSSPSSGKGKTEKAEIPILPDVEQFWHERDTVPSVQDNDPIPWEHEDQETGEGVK
TEAD-YAP inh = TEAD-YAP interaction inhibition. inhibition, % at 9.12 µM. 1.4% of 640,000 active. AID 1259422. HEK-TIYL cells, TEAD-Gal4/YAP UAS-luciferase luminescence; in the data active = inhibition above about 32%;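 also: 0% = median of test compound wells and 100% = reference inhibitor wells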
MITF inh = human MITF inhibition, primary screen | O75030 | AlphaScreen MITF homodimerization, bead proximity signal | inhibition, % at 2.6 µM | 0.91% of 650,000 active; in the data active = inhibition above about 50%;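 also: 0% = vehicle wells with protein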
FBW7 activator = human FBW7 E3 ligase activation, primary screen; AlphaScreen FBW7–phospho-cyclin E peptide binding, activator screen; normalized activity (activation), % at 26.1 µM; 0.13% of 650,000 active; AID 1259310; in the data active = normalized activity above about 1.9%;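 also: purified mutant Fbw7 with reduced substrate affinity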
GPR151 conf act = confirmation of human GPR151 activators | shares compounds with GPR151 activ | GPR151 PathHunter beta-arrestin cells, luminescence, 90 min; % of EA-reagent control over plate median | activation, % at 11.2 µM | 6,700 tested, under 10 active | AID 1508609;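 active = mean percent activation across replicates above the confirmation screen cutoff of 4.91%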
GPR119 ag = activates human GPR119 in a GPR151 counter-screen | activation, % at 11.2 µM | 0.3% of 6,700 active | shares compounds with GPR151 activ | AID 1508611 | GPR119 PathHunter beta-arrestin cells, luminescence, 90 min; 0 = compound-well median, 100 = enzyme-acceptor control;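 active = mean percent activation in the counterscreen above 29.09%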;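 also: counterscreen on off-target GPR119 to flag nonselective hits from the GPR151 activator screen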
* = called active by the depositor; · = no result given; ! = not active in a repeat. The list is not random: actives were taken first. Their share in the collection is about 3.5%.

SMILES | GPR151 activ | TEAD-YAP inh | MITF inh | FBW7 activator | GPR151 conf act | GPR119 ag
CCC(=O)Nc1nc(C)c(-c2csc(Nc3cc(OC)ccc3OC)n2)s1 | 0 | 6 | 16 | 0 | · | ·
NS(=O)(=O)c1ccc(NC(=S)NCc2ccc3c(c2)OCO3)cc1 | 9.1* | -2 | -12 | 0 | 0 | 2
COc1ccc(-c2noc(CCC(=O)Nc3cccc(Cl)c3)n2)cc1 | 9.5* | 0 | -5 | 0 | 0 | 5
COc1ccc(Cl)cc1/C=C1/C(=O)ON=C1C | 0 | 10 | 35 | 0 | · | ·
COc1ccc(C(=O)Cn2c(N(C)C)nc3c2c(=O)n(C)c(=O)n3C)cc1 | 5.4* | 2 | 7 | 0 | 0 | -2
CCOc1cc(C=C2C(=O)OC(C)(C)OC2=O)ccc1OC(=O)c1cccs1 | 0 | 12 | -3 | 0 | · | ·
CC1C(=O)N(Cc2ccc(Cl)cc2Cl)C(=O)CS1=O (configuration not stated) | 6.6* | 2 | -3 | 0 | 0 | -2
COc1cccc(NC(=S)NCc2cccnc2)c1 | 6.1*! | 7 | 15 | 0 | -1 | 0
Cn1c(SCC(=O)Nc2ccc3nc(SCC(=O)c4ccc(Cl)cc4)sc3c2)nnc1-c1ccc(N)cc1 | 5.5* | 20 | -40 | 29* | -1 | -7
Clc1ccc2nc(-c3ccc(Br)cc3)cn2c1 | 0 | -78 | -13 | 0 | · | ·
Cn1nc(C(=O)NCc2ccc(F)cc2)c2c1-c1ccccc1OC2 | 12* | -10 | -6 | 0 | 1 | -1
Cc1ccn2cc(-c3cccc(NC(=O)c4ccccc4F)c3)nc2c1 | -1 | -64 | 16 | 0 | · | ·
CC(C)OC(=O)COc1ccc(C(=O)NCc2ccccc2)cc1 | 5.3* | 7 | -4 | 1 | 0 | -9
Nc1nc(CN2c3cccc4cccc(c34)S2(=O)=O)nc(N2CCCCC2)n1 | 0 | -2 | 16 | 0 | · | ·
O=C1NCC2=C1C(c1ccc(Br)cc1)Nc1ccccc1N2 (configuration not stated) | 5.5* | 5 | 8 | 0 | 0 | 11
COc1ccc(NC(=O)CCC(=O)Oc2ccc(C)cc2)cc1 | 16* | 1 | -4 | 0 | -1 | -6
Cc1nn(-c2ccc(Cl)cc2)c2sc(C(=O)Nc3ccc(C(N)=O)cc3)cc12 | 6.7* | 10 | 3 | 0 | 1 | 3
c1cncc(Nc2nc3ncnc(Nc4ccc(N5CCOCC5)cc4)c3[nH]2)c1 | -2 | 25 | 3 | 0 | · | ·
O=C(O)c1ccccc1-c1ccccc1C(=O)NC1CS(=O)(=O)CC1O (configuration not stated) | 5.1* | -11 | -14 | 0 | 2 | 16
COC(=O)c1ccc(/C=C2\NC(=S)N(c3ccc(OC)cc3)C2=O)cc1 | 6.7* | 12 | 5 | 0 | 0 | 2
Cc1noc(C)c1COC(=O)CCc1ccc(S(=O)(=O)N2CCCCC2)cc1 | 5.0* | 5 | 6 | 0 | 0 | -6
O=C(CCCc1ccccc1)NCCOc1ccccc1 | 5.2* | -7 | 6 | 0 | 0 | -1
O=C(CC12CC3CC(CC(C3)C1)C2)Nc1cccc2ncccc12 | 6.3* | -9 | 1 | 0 | 0 | 5
CSCCCNCc1c(C(=O)N2CCCCCCC2)nc2ccc(Cl)cn12 | 2 | -1 | 3 | 0 | · | ·
CCN1CCC(N(Cc2ccc(F)cc2)C(=O)Nc2cc(F)ccc2F)CC1 | 5.1* | -1 | -5 | 0 | 0 | 10
SMILES | GPR151 activ | TEAD-YAP inh | MITF inh | FBW7 activator | GPR151 conf act | GPR119 ag
COc1ccc(C(=O)CSc2nc3sc4c(c3c(=O)n2-c2ccccc2)CCC4)cc1 | -1 | -1 | 5 | 0 | · | ·
COC(=O)COc1ccc(-c2nc3ccccc3s2)cc1OC | -2 | 2 | -7 | 0 | · | ·
O=C(CCCC(=O)N(CC(=O)NC1CCCCC1)CC1CCCO1)Nc1ccccn1 (configuration not stated) | 8.7* | 0 | -1 | 0 | 1 | 8
CCOCCCNc1c(-c2ccccc2)nc2ccc(Br)cn12 | 1 | -39 | -3 | 0 | · | ·
Cc1cc(C)nc(SCC(=O)N2CCCCC2)n1 | 7.5* | -2 | 13 | 0 | 0 | 15
CSc1ccccc1C(=O)Nc1ccc2c(c1)CC(=O)N2 | 5.3* | 6 | 6 | 0 | 0 | -3
CCOc1ccc(C(=O)Nc2ccc(-c3nc4cc(C)c(C)cc4o3)cc2)cc1 | -1 | -13 | -11 | 0 | · | ·
COc1ccc(S(=O)(=O)Cc2ccccc2)cc1N | 1 | -10 | 2 | 0 | · | ·
O=[N+]([O-])c1ccc(C2N(c3ccccc3)CCN2c2ccccc2)s1 | 4.9* | 7 | 11 | 0 | -1 | -2
N#CC1=C(N)N(c2ccc(Br)cn2)C2=C(C(=O)CCC2)C1c1ccccc1 (configuration not stated) | -1 | -2 | -15 | 0 | · | ·
CCc1nnc2nc(-c3ccc(NC(=O)CCN4CCCC4=O)cc3)cn2c1CC | 0 | -8 | -1 | 0 | · | ·
Cc1noc(C)c1CC(=O)N1CCOc2ccc(C(O)c3ccccn3)cc2C1 (configuration not stated) | 0 | -4 | 8 | 0 | · | ·
CCCCC(c1nnnn1CCOC)N1CCN(c2ccccc2)CC1 (configuration not stated) | 5.1* | -1 | 7 | 0 | 1 | 9
O=C(COC(=O)CC1CCCCC1)Nc1ccc2c(c1)OCCO2 | -2 | 0 | 4 | 0 | · | ·
COc1ccccc1NC(=O)Nc1nnc(CSCc2ccccc2Cl)s1 | 0 | 15 | -4 | 0 | · | ·
CC(=O)N(C)c1ccc(NC(=O)/C=C/C(=O)O)cc1 | 0 | 0 | -2 | 0 | · | ·
CC(=O)c1c(C)[nH]c(C(=O)COC(=O)c2ccc(-n3nc(C)cc3C)cc2)c1C | 7.7* | 10 | 0 | 0 | 0 | 6
CC1=CC(C)(C)N(C(=O)CN2C(=O)CCC2=O)c2cc(C)ccc21 | 12* | 3 | 5 | 0 | -1 | -12
Cc1ccccc1CNC(=O)C1CC(O)CN1C(=O)Nc1ccccc1 (configuration not stated) | 0 | 1 | -6 | 0 | · | ·
C[C@@H](OCc1ccccc1)[C@@H]1NC(=O)[C@H]2CN(C(=O)c3cc(F)ccc3F)CCN2C1=O | 8.9* | -5 | -7 | 0 | 1 | 16
COC(=O)c1ccc(N=Cc2cccc([N+](=O)[O-])c2O)cc1 | 1 | -8 | 10 | 0 | · | ·
c1ccc2[nH]c(NN=C3CCCC3)nc2c1 | -1 | -27 | 5 | 0 | · | ·
CC1CN(Cc2ccccc2[N+](=O)[O-])CC(C)O1 (configuration not stated) | -1 | -1 | 40 | 0 | · | ·
Cc1onc(-c2ccccc2Cl)c1C(=O)Nc1ncc([N+](=O)[O-])s1 | 0 | 0 | 7 | 0 | · | ·

Source: PubChem
